Bioassay records from PubChem.
Shown is part of a subset that was picked to be rich in hits.
nsP2pro inh: inhibitors of chikungunya virus nsP2 protease; 31,000 compounds, 1.1% hits; Potency, µM (series often up to 24.9 µM), hits mostly inhibitors; FRET peptide cleavage, nsP2pro, fluorescence 1 h; AID 1964107; note: nearly all actives have a fitted effect of over 60% in size
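Enzyme 150 nM, substrate 2.5 uM (both final); Tris-HCl 10 mM pH 8.0 + 0.01% Tween 20; cpd up to 25 uM, 7 pts; 15 min preinc., 1 h RT; fluorescence ex 525/em 598.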
nsP2 cell sec: inhibits CHIKV nsP2 protease in cells; shares compounds with nsP2pro inh; cell-based CHIKV nsP2 protease reporter assay; Potency, µM (doses to about 51.1 µM), most hits filed as inhibitors; 450 compounds, 10% hits; AID 1964100; note: nearly all actives have a fitted effect of over 70% in size
Target sequence (Q8JUX6 220-798 limits assumed): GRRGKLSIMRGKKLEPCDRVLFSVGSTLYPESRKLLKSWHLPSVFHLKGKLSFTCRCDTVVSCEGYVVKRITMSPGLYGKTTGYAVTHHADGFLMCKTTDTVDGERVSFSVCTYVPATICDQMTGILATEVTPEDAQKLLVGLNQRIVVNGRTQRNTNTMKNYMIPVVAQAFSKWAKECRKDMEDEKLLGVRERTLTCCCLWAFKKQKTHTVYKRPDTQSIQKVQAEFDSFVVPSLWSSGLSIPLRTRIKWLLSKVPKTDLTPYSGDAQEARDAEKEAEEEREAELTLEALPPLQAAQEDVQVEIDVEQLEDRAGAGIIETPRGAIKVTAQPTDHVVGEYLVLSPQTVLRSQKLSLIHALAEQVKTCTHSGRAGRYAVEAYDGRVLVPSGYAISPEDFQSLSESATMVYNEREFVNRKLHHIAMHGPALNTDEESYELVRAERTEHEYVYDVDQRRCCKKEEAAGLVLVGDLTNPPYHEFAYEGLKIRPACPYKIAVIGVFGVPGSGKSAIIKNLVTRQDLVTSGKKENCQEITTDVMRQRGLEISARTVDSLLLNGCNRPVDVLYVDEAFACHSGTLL
CHIKV NSP2 FL: inhibits full-length CHIKV NSP2 enzyme; Potency, µM (top dose mostly 50.7 µM), most hits filed as inhibitors; 410 compounds, 39% hits; shares compounds with nsP2pro inh; Full-length CHIKV NSP2 protease enzymatic counterscreen; note: nearly all actives have a fitted effect of over 65% in size
Furin counterscr: inhibits human furin in a CHIKV nsP2 protease selectivity counterscreen; 410 compounds, 6% hits; Potency, µM (titrated, usually from 50.6 µM), actives largely listed as inhibitors; Recombinant human furin enzymatic counterscreen, fluorogenic substrate; shares compounds with nsP2pro inh
nsP2 NS23 pep: selectivity test for CHIKV nsP2 protease inhibitors: endogenous NS2/3 peptide. shares compounds with nsP2pro inh. Purified CHIKV nsP2 protease, endogenous NS2/3 peptide cleavage. Potency, µM (titrated, usually from 51 µM), usual class: inhibitors. 410 compounds, 34% hits; note: nearly all actives have a fitted effect of over 55% in size
Papain counter: inhibits papain in a CHIKV nsP2 protease selectivity counterscreen; shares compounds with nsP2pro inh; purified papain protease activity, enzymatic inhibition; Potency, µM (doses to about 51 µM), hits mostly inhibitors; 410 compounds, 5% hits
nsP2pro conf qHTS: confirmation of CHIKV nsP2 protease inhibitors; 410 compounds, 43% hits; shares compounds with nsP2pro inh; Potency, µM (series often up to 25.5 µM), most hits filed as inhibitors; CHIKV nsP2 protease enzymatic activity, qHTS; note: nearly all actives have a fitted effect of over 75% in size
HCV NS3 4A cs: selectivity counter-screen for CHIKV nsP2 protease inhibitors: HCV NS3/4A; HCV NS3/4A protease biochemical counterscreen; 410 compounds, 20% hits; shares compounds with nsP2pro inh; Potency, µM (titrated, usually from 50.9 µM), hits mostly inhibitors; note: nearly all actives have a fitted effect of over 55% in size
A number is an active result; 0 = inactive; ? = inconclusive; - = no result given; [ ] = another dose, or the depositor's remark. Calls come from the whole dose curve.

SMILES	nsP2pro inh	others
O=C(COc1ccccc1CNc1ccc(F)cc1)Nc1ccc(F)cc1	0
OCc1cc(CC2(NCc3ccccc3O)COC2)no1	0
Cc1cccc(N2CCN(S(=O)(=O)c3ccc(F)c(C(=O)Nc4cccc(Cl)c4C)c3)CC2C)c1 (stereo not drawn)	0
O=C(NCc1nnc2cc(-c3nc(C4CC4)no3)ccn12)c1nccc2ccccc12	0
CC(C)CCNC(=O)[C@H](CC(C)C)NC(=O)[C@H]1O[C@@H]1C(=O)O	0
C=C1CCC2C(C)(C)CCC[C@]2(C)[C@H]1CC/C(C)=C/C(=O)O (stereo partly drawn)	0
Cc1cc(C)n(CCCN(C)C(=O)c2cn(Cc3ccc(F)cc3)nn2)n1	0
c1ccc(-c2noc(-c3cncnc3NC3CCCCC3)n2)cc1	0
COc1ccccc1-c1ccc(C(=O)N2C[C@@H](N(C)C)[C@H](C(C)C)C2)cc1	0
O=C(c1ccc2ncccc2c1)N1CCC(c2nc(CCOCC3CCOCC3)no2)C1 (stereo not drawn)	0
CCOC(=O)C1CCN(C(=O)C(C)(C)NC(=O)Nc2ccc(N)cc2)CC1	0
CC(=O)Nc1cccc2c1c(Sc1ccc(Cl)cc1)c(C)n2CC(=O)O	9.9µM	nsP2 cell sec=0;CHIKV NSP2 FL=0;Furin counterscr=0;nsP2 NS23 pep=0;Papain counter=0;nsP2pro conf qHTS=0;HCV NS3 4A cs=0
O=NCc1ccc([N+](=O)[O-])o1	0
COC1(C[S@@](=O)c2ccccc2)CCN(CCc2c[nH]c3ccc(F)cc23)CC1	?	nsP2 cell sec=0;CHIKV NSP2 FL=0;Furin counterscr=0;nsP2 NS23 pep=0;Papain counter=0;nsP2pro conf qHTS=0;HCV NS3 4A cs=0
CCOc1ccc(-c2noc(CNC(=O)c3cc(-c4ccco4)[nH]n3)n2)cn1	0.794µM	nsP2 cell sec=?;CHIKV NSP2 FL=8.19µM;Furin counterscr=0;nsP2 NS23 pep=0;Papain counter=0;nsP2pro conf qHTS=?;HCV NS3 4A cs=0
CC(=O)OC1CC2C(C)(C)C(=O)C=CC2(C)C2CC(=O)C3=C(CCC3C3=CC(O)OC3=O)C12C (stereo not drawn)	0
O=C(COc1ccccc1[N+](=O)[O-])N1CCN(CCc2ccncc2)CC1	?	nsP2 cell sec=0
O=C1Nc2ccc3ncsc3c2/C1=C/c1cnc[nH]1	0
Cc1noc(C2CC3(CCN(C(=O)Nc4ccccc4)CC3)CN2C)n1 (stereo not drawn)	0
COc1ccc(-c2nc(-c3ccccc3)c(NCc3ccccc3)o2)cc1	0[5.1 µM]
Cc1cc2c(s1)c1cnn(Cc3cccc(C(F)(F)F)c3)c(=O)c1n2C	0
Fc1ccc2nc(CCC#Cc3ccccn3)cn2c1	?	nsP2 cell sec=0;CHIKV NSP2 FL=0;Furin counterscr=0;nsP2 NS23 pep=0;Papain counter=0;nsP2pro conf qHTS=0;HCV NS3 4A cs=0
CN(C)Cc1ccc(-c2cnn3c(-c4cccc(NC(=O)c5cccc(C(F)(F)F)c5)c4)ccnc23)cc1	0
O=C(C1CCN(c2nc3ccccc3[nH]2)CC1)N1CCN(c2cccc(Cl)c2)CC1	0
COC[C@@H]1CN(Cc2ccco2)C[C@H]1C(=O)N(C)C	0
CC1CC(=O)[C@]2(O)C(C(=O)OCCc3ccc(O)c(O)c3)=CO[C@@H](O[C@@H]3O[C@H](CO)[C@@H](O)[C@H](O)[C@H]3O)[C@H]12 (stereo partly drawn)	3.8µM	nsP2 cell sec=0;CHIKV NSP2 FL=0;Furin counterscr=0;nsP2 NS23 pep=0;Papain counter=0;nsP2pro conf qHTS=?;HCV NS3 4A cs=4µM
CC(C)=CCC/C(C)=C/CC/C(C)=C/CC/C(C)=C/CC1=C(C)C(=O)c2ccccc2C1=O	0
Cc1oc(-c2ccc(C(=O)NCCCOC(C)C)cc2)nc1CS(=O)(=O)c1ccccc1	0
N#CC1=C2SCN(C3CCCCC3)CN2C(=O)CC1c1ccc(Br)cc1 (stereo not drawn)	0
CC(=O)O[C@@H]1C[C@@]2(C)C(CC[C@]3(C)C2CC=C2C4CC(C)(C)CC[C@]4(C(=O)O)CC[C@]23C)C(C)(C)[C@H]1O (stereo partly drawn)	0
